aSyn UTR act = Activators working through SNCA 5'UTR binding (MLPCN); alpha-synuclein 5'UTR reporter, activators screen; AID 1814; actives 7.1% (n = 300,000); activity score, % (tested at 7.5 µM), hits read low; in the data active means activity score below about -60%
Numbers without * were called inactive. Not all results are given here.

How did COC(=O)c1cc(C(=O)Nc2nc3ccccc3[nH]2)cc([N+](=O)[O-])c1 do in these assays?
aSyn UTR act: -162*

Results for CC1(C)OC2OC(COC(=O)c3ccccc3)C3OC(C)(C)OC3C2O1 (stereo not given) ?
aSyn UTR act: -89*

How did O=C(O)c1ccc(-c2nc(-c3ccc(Cl)cc3)cs2)cc1 do in these assays?
aSyn UTR act: -173*

Results for CCOC(=O)c1ccc(NC(=O)Nc2ccccn2)cc1 ?
aSyn UTR act: -90*

Results for CC(C)Cc1ccc(/C=C/C(=O)NC2CC2)cc1 ?
aSyn UTR act: -108*

What do the screens show for `O=c1sc(Nc2ccccc2)nc2ccsc12`?
aSyn UTR act: -111*

Results for Cc1ccccc1/C(N)=N/OC(=O)c1cccs1 ?
aSyn UTR act: -120*

What do the screens show for `CCCC(=O)Nc1ccc2oc(-c3cncc(Br)c3)nc2c1`?
aSyn UTR act: -94*

What do the screens show for `O=C(Nc1ncc(Cc2ccc(SC(F)F)cc2)s1)c1ccccc1`?
aSyn UTR act: 68

What do the screens show for `CCOC(=O)c1c(-c2ccccc2)cn2c(C)cc(C)nc12`?
aSyn UTR act: -150*

Results for Cc1ccc(C(=O)Nc2cccc(C(F)(F)F)c2)cc1NC(=O)c1ccno1 ?
aSyn UTR act: 95

Results for O=C(Nc1cccc([N+](=O)[O-])c1)c1[nH]ncc1Cl ?
aSyn UTR act: -227*

How did Cc1c(Cl)c(C(=O)NNC(=S)Nc2ccc(F)cc2)nn1C do in these assays?
aSyn UTR act: -70*

How did Cc1ccccc1-c1nc(-c2ccc(Br)o2)no1 do in these assays?
aSyn UTR act: -110*

How did COc1cc(/C=N/Nc2nc(Nc3ccccc3)nc(-n3nc(C)cc3C)n2)cc(OC)c1OC do in these assays?
aSyn UTR act: -68*

How did O=c1c2ccccc2nnn1CSc1nnc2ccccn12 do in these assays?
aSyn UTR act: -93*

Results for O=Cc1ccc2noc(-c3ccc(Cl)cc3)c2c1 ?
aSyn UTR act: -67*

What do the screens show for `COC(=O)c1nn(-c2ccc(-c3ccccc3)cc2)cc1O`?
aSyn UTR act: 67

What do the screens show for `O=C(/C=C/Nc1cccc(F)c1)c1ccco1`?
aSyn UTR act: -264*

What do the screens show for `O=C(NNC1=NCCCCC1)Nc1cccc(Cl)c1`?
aSyn UTR act: -136*

Results for CC(C)CNC(=O)c1coc(=O)c(Br)c1 ?
aSyn UTR act: -87*

How did CCOc1ccccc1C(=O)Nc1nnc(C(C)C)s1 do in these assays?
aSyn UTR act: -176*

Results for N#C/C(=C/C=C/c1ccccc1)C(=O)Nc1ccccc1 ?
aSyn UTR act: -109*

How did COc1ccc(N=C2O/C(=C/c3sc(=S)n(CC4CCCO4)c3O)N=C2C#N)cc1 (stereo not given) do in these assays?
aSyn UTR act: -101*

Results for CCCc1nn(C)c(C(=O)Nc2ccc(CC)cc2)c1Cl ?
aSyn UTR act: -74*

How did CCOC(=O)c1c(N/N=C/c2cccnc2)n[nH]c1C do in these assays?
aSyn UTR act: -157*

What do the screens show for `CC(C)(C)C1CCc2c(sc(NC(=O)c3ccncc3)c2C(N)=O)C1` (stereo not given)?
aSyn UTR act: -131*

What do the screens show for `CC(=O)c1c(C)[nH]c(C(=O)Nc2ccc(F)cc2F)c1C`?
aSyn UTR act: -111*

Results for COc1ccc(C2NC(=S)NC3=C2CCCC3=C2SCCS2)cc1 (stereo not given) ?
aSyn UTR act: active

How did COCCCn1c(C(=O)N2CC(C)OC(C)C2)cc2c(=O)n3cccc(C)c3nc21 (stereo not given) do in these assays?
aSyn UTR act: -71*

How did Cc1cccc(/N=C/c2c(O)[nH]c3ccccc23)n1 do in these assays?
aSyn UTR act: -211*

What do the screens show for `O=C(NCCc1c[nH]c2ccccc12)c1ccccc1`?
aSyn UTR act: -107*

What do the screens show for `CC(=O)c1ccc(OC(C)c2nc3ccccc3s2)cc1` (stereo not given)?
aSyn UTR act: -89*

How did CC1=CC(C)(C)Nc2ccccc21 do in these assays?
aSyn UTR act: 92

What do the screens show for `COc1ccc(/C=N/Nc2ncnc3sc(C)c(C)c23)cc1`?
aSyn UTR act: -114*

Results for Cc1oc(-c2ccc3ccccc3c2)nc1CN(C)C(C)c1ccncn1 (stereo not given) ?
aSyn UTR act: -80*

How did Cc1ccc(NS(=O)(=O)c2ccc(-c3cnc(C4CC4)o3)cc2)c(C)c1 do in these assays?
aSyn UTR act: 77

What do the screens show for `Cc1c(O)ccc(/C=N/Nc2nc(-c3cccnc3)nc3ccccc23)c1O`?
aSyn UTR act: -77*

Results for c1ccc(N/N=C2\CCCc3ccccc32)nc1 ?
aSyn UTR act: -75*

Results for Cc1ccc(OCC(=O)Nc2nnn(C)n2)c(C)c1 ?
aSyn UTR act: -87*

Results for O=C(Nc1ccc2nc(-c3ccccn3)[nH]c2c1)C1CCCCC1 ?
aSyn UTR act: -144*

How did O=C(NCCc1ccccc1)c1ccc(Cl)c([N+](=O)[O-])c1 do in these assays?
aSyn UTR act: -99*

Results for O=C(/C=C/c1ccco1)Nc1nc(-c2ccccc2)cs1 ?
aSyn UTR act: -250*

How did O=c1cc(-c2ccc3c(c2)OCO3)oc2ccccc12 do in these assays?
aSyn UTR act: -297*

What do the screens show for `Cc1cc(NCCN2CCOCC2)n2ncc(-c3ccccc3)c2n1`?
aSyn UTR act: -62*

Results for Cc1ccc(NC(=S)NNC(=O)Nc2ccccc2)cc1 ?
aSyn UTR act: -132*

Results for CN(C)c1nc(-c2ccccn2)nnc1-c1ccccc1 ?
aSyn UTR act: 79

How did CSCc1ccc(C(=O)Nc2ccc(C(N)=O)cc2)cc1 do in these assays?
aSyn UTR act: -141*

How did COC(=O)c1ccccc1NC(=O)c1cccc(COc2ccccc2Cl)c1 do in these assays?
aSyn UTR act: -505*

How did Cc1ccc2oc(C(=O)NCC(c3ccco3)N(C)C)c(C)c2c1 (stereo not given) do in these assays?
aSyn UTR act: -73*

How did Cc1ccccc1NC(=O)/C=C/c1ccc([N+](=O)[O-])s1 do in these assays?
aSyn UTR act: -80*

How did COc1ccc(C2CC(c3cccs3)=NN2c2nc(-c3ccccc3)cs2)cc1OC (stereo not given) do in these assays?
aSyn UTR act: -64*

What do the screens show for `O=c1cccc2c1c1cc[nH]c3ccc(=O)n2c31`?
aSyn UTR act: 79

What do the screens show for `COc1ccccc1NC1=C(Cl)C(=O)N(C2CCCCC2)C1=O`?
aSyn UTR act: -91*

What do the screens show for `C/C(=N\Nc1nc2ccccc2[nH]1)c1ccc2c(c1)OCO2`?
aSyn UTR act: -124*

How did O=C(c1nc2ccccc2s1)N1CCSCC1 do in these assays?
aSyn UTR act: -92*

What do the screens show for `O=C(Nc1ccc2c(c1)Cc1ccccc1-2)c1cccnc1`?
aSyn UTR act: -122*

What do the screens show for `COc1ccc(N2Cc3ccccc3/C2=N\C(=O)Nc2ccccc2)cc1`?
aSyn UTR act: -64*

What do the screens show for `C/C(=C\c1ccccc1)C(=O)NCCc1ccccc1`?
aSyn UTR act: -62*

What do the screens show for `C/C(N)=C(/C#N)C(=O)CSc1nnc(Nc2cccc(C)c2)s1`?
aSyn UTR act: -180*

Results for O=C(Nc1ccc2c(c1)CCC2)Nc1ccccc1Cl ?
aSyn UTR act: -110*

What do the screens show for `O=C(/C=C/Nc1ccc(Br)cc1F)c1ccccc1`?
aSyn UTR act: 78

What do the screens show for `O=C(Nc1ccc(/C=C/c2nc3ccccc3o2)cc1)c1ccc(F)cc1`?
aSyn UTR act: -117*

What do the screens show for `CC(C)(C)c1ccc(C(=O)Nc2ccc(C=C(C#N)C#N)cc2)cc1`?
aSyn UTR act: -175*

How did Cn1ccc(C(=O)Nc2ccc(Br)cc2Br)n1 do in these assays?
aSyn UTR act: -79*

How did CC(=O)Nc1ncnc2c1c(-c1ccc(Cl)cc1)nn2C(C)(C)C do in these assays?
aSyn UTR act: 53

What do the screens show for `CCn1cc(C(=O)Nc2ccc(Cl)cc2Cl)cn1`?
aSyn UTR act: -72*

Screening data: PubChem BioAssay, Broad Institute
